Compounds with a hit are over-represented: about 2% of the library has one in this group of screens.
JMJD2E inh – inhibitors of human JMJD2E histone demethylase; Potency, µM (titrated, usually from 57.1 µM), inactives show at the highest dose activity change, negative = inhibition, hits mostly inhibitors; B2RXH2; JMJD2E catalytic domain, FDH-coupled NADH fluorescence (FDH is formaldehyde dehydrogenase); hit rate 1.6% among 230,000; active = well fitted inhibition curve with a large enough effect, not every such curve was filed as active; inconclusive = small, poorly fitted or top-dose-only effect, or another doubt; inactive = no such curve, though single readings can be large or run the other way;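 also: potency is read from the fitted curve at half-maximal effect; 0% = wells with enzyme and -100% = buffer wells without enzyme; nearly all actives have a fitted effect of over 50% in size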
Target sequence (B2RXH2 1-337 limits assumed): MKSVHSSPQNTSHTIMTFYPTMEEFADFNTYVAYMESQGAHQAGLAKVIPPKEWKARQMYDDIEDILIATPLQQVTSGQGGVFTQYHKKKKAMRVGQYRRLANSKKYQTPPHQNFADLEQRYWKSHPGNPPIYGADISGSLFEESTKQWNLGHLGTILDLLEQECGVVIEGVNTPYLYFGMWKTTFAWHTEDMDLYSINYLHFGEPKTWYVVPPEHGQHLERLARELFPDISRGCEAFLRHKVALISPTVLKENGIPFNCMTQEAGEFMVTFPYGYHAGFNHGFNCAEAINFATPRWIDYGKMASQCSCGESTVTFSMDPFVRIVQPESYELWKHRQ
hERG WT inh – KCNH2 (human, wildtype) channel inhibition; activity change, % at 1.84 µM; AID 720551; U2OS, BacMam KCNH2, thallium flux FluxOr; stronger effect = lower value; hit rate 0.37% among 340,000; Q12809;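 active = maximum activity change below -70%; inconclusive = maximum activity change between -70% and -50%; inactive = maximum activity change above -50%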
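U2OS cells transduced with wild-type KCNH2 virus are loaded with FluxOr dye for 45 min, and thallium flux is measured in kinetic reads before and after stimulation buffer. Rate constants are normalized to DMSO controls.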
Six1-Eya2 inh – Six1/Eya2 interaction inhibition; Q15475+O00167; AlphaScreen GST-Six1/His-Eya2 binding, biochemical; stronger effect = lower value; activity change, % (test concentration not listed); hit rate 0.56% among 360,000; AID 651725
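Homogeneous AlphaScreen proximity assay pairing GST-Six1 with His-tagged Eya2 (added as 5X mix: 250 nM and 500 nM) in 50 mM Tris pH 8.0, 300 mM NaCl, 1 mM TCEP. Glutathione donor and nickel acceptor beads; 1 h, 37 °C, dark.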
KCNH2 3.1 inh – blocks the human KCNH2 3.1 channel isoform | U2OS KCNH2 3.1, thallium flux FluxOr; stronger effect = lower value | activity change, % (tested at about 1.8 µM) | hit rate 0.95% among 340,000 | AID 720553;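 active = maximum activity change below -70%; inconclusive = maximum activity change from -70% to -50%; inactive = maximum activity change above -50%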;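 also: thallium influx rate constant from kinetic fluorescence after stimulation buffer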
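Steps: virus added to U2OS suspension (4 h, RT, dark); medium with 10% FBS added, cells plated, 37 C overnight; FluxOr/Red40 loading buffer 45 min RT; stimulation buffer, 2 min kinetic read; rate constant normalized.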
CtBP-E1A blk – CtBP/E1A binding inhibition | activity change, % (concentration not given with the values) | AID 651724 | AlphaScreen GST-E1A/His-CtBP binding, 1536-well; stronger effect = lower value | hit rate 0.49% among 340,000
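Steps: dispense buffer (Tris pH 8.0, NaCl 300 mM, TCEP 1 mM, BSA, Tween 20); add 5X protein mix (GST-E1A, His-CtBP, 125 nM each); pin 23 nL compound; 2 h at 37 °C, dark; add 5X beads (50 ug/mL); 1 h; read.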
* hit, by the source's call; ? = inconclusive; / = no result given; [ ] = remark or other dose. Rule as the data show it, unless noted: active = activity change below about -65%; inconclusive = mostly about -30% to -63%; inactive = weaker than that. Unless noted, % is scaled to controls: 0 for no effect and ±100 for the full control effect.

SMILES	JMJD2E inh	hERG WT inh	Six1-Eya2 inh	KCNH2 3.1 inh	CtBP-E1A blk
COc1cc(/C=C(/C#N)C(=O)Nc2ccccc2)c(Br)cc1OCc1ccc(C(=O)O)cc1	4%	-7	-3	-1	-7
CCOC(=O)n1cc(-c2cnc(CNC(=O)C(C)(c3ccccc3)c3ccccc3)o2)c2ccccc21	-17%	-40	-13	-73*	-2
CCn1c(=O)c2sccc2n(CC(=O)NC2CCCC2)c1=O	/	-12	7	-38	-9
O=C(CCc1ccccc1O)N/N=C/c1ccc(Sc2cccc3cccnc23)o1	-4%	-2	-88*	-20	-92*
CC(C)C(=O)N1CCC(CN=CC2=C(O)CC(C)(C)CC2=O)CC1	-2%	-7	-2	4	-1
COc1ccc(S(=O)(=O)N2CCC(n3cnc4ccccc43)CC2)cc1	/	10	-2	0	-2
Cc1cc(C)c2c(CN3CCN(Cc4ccc5c(c4)OCO5)CC3)cc(=O)oc2c1C	4%	24	-11	-92*	-3
C[C@H]1C[C@H]2[C@@H]3CCC4=CC(=O)C=C[C@]4(C)[C@@]3(Cl)[C@@H](O)C[C@]2(C)[C@@]1(O)C(=O)CO	6%	-4	-2	4	1
COC(=O)c1sc2nc(N)c(C#N)cc2c1N	?	-9	-1	-18	-17
Cc1cccc(NS(=O)(=O)c2cc3c4c(c2)CCN4C(=O)CC3)c1C	/	-173*	3	-1	-3
COc1ccc(/C=N/NC(=O)c2cc(O)c(O)c(O)c2)cc1Cn1cc([N+](=O)[O-])cn1	2.2µM*	-13	?	7	-3
Cc1ccc(C(=O)COC(=O)CNC(=O)CNC(=O)c2ccc(C)cc2)cc1	1%	-1	7	-85*	-3
CCOC(=O)[C@H]1[C@H]2COc3ccc(C)cc3[C@@H]2N2C(=O)c3cc(F)c(F)cc3NC(=O)[C@@]12C	/	0	6	-14	-20
CC(COc1ccccc1)N1CCC(CO)(CCc2ccccc2)CC1 (stereo not given)	7%	?	8	-101*	/
COc1ccc(N2C(=NC(=O)CCCc3ccccc3)SC3CS(=O)(=O)CC32)cc1 (stereo not given)	/	-9	9	-3	-18
COc1ccc(OCCN2CCN(C(=O)c3ccc(OC)cc3)CC2)cc1	/	2	3	-48	2
c1ccc(-c2csc(Cc3nnc4n3CCCCC4)n2)cc1	4%	-4	0	5	9
Cc1nc(N)sc1C(=O)N/N=C/c1ccc([N+](=O)[O-])cc1	-15%	11	17	11	13
O=C(CSc1nccc(=O)[nH]1)N1CCOCC1	/	-8	2	-19	2
O=C1C=C(OCCF)CC(c2cccc(Cl)c2)O1 (stereo not given)	/	/	7	/	3
Cn1c(CCNC(=O)C2CCCCC2)nc2cc([N+](=O)[O-])ccc21	-6%	-8	8	0	5
COc1cc2[nH]c(=S)nc(NCc3cccnc3)c2cc1OC	/	-3	-69*	12	-82*
CCCOc1cccc(-c2cc(C(=O)NN)c3ccccc3n2)c1	11µM*	2	-1	-28	-9
O=c1cc(-c2ccccc2)n(S(=O)(=O)c2ccccc2)o1	-14%	20	4	34	-3
COc1ccc(O)c(/C=N/NC(=O)c2ccc(CSc3nc(C)cc(C)n3)cc2)c1	?	0	?	-13	?
SMILES	JMJD2E inh	hERG WT inh	Six1-Eya2 inh	KCNH2 3.1 inh	CtBP-E1A blk
O=S(=O)(c1ccccc1)N1CCNc2ccccc21	/	0	-11	-122*	-14
CC(C(=O)NCCN1CCOCC1)(c1ccccc1)c1ccccc1	-7%	3	13	1	7
O=c1cc(-c2ccc(O)c(-c3c(O)cc(O)c4c(=O)cc(-c5ccc(O)cc5)oc34)c2)oc2cc(O)cc(O)c12	-24%	6	-21	1	-68*
CCCCn1c(N)c(N(CC)C(=O)CCNC(=O)NC23CC4CC(CC(C4)C2)C3)c(=O)[nH]c1=O	/	-3	8	-71*	6
COc1cccc(NC(=O)Cn2cc(C#N)c3ccccc32)c1	-1%	-6	8	10	2
O=[N+]([O-])c1ccc2[nH]c(O)c(N=NC(=S)NCC3CCCO3)c2c1 (stereo not given)	10%	-2	-21	0	-15
CCc1noc(C)c1C(=O)N1CCN(c2ccc([N+](=O)[O-])cc2)CC1	/	26	-1	-6	-5
CCOc1ccc(S(=O)(=O)NCCCN2CCOCC2)c2ccccc12	-4%	-3	-1	-27	-1
CCc1nnc(NS(=O)(=O)c2ccc(NC(=O)COc3ccc(Cl)c(C)c3)cc2)s1	9%	-4	-1	12	1
Cc1ccc(C(=O)Nc2ccccc2N2CCCCC2)cc1[N+](=O)[O-]	0%	-7	-3	-83*	/
CN(C)c1cc(-c2ccc(Cl)c(Cl)c2)oc(=O)c1Cl	5%	2	-2	-98*	/
NC(=O)C1CCN(C(=S)c2cccs2)CC1	0%	13	-3	-3	2
O=C(Nc1ccn(CCCN2CCN(c3ccccc3)CC2)c(=O)n1)OCc1ccccc1	/	42	-3	-72*	-8
O=C(NNC(=O)c1ccc2ccccc2c1O)NC1CCCCC1	/	-88*	-12	-10	-22
COc1cc(NC(=O)CN2C(=O)COc3ccc(S(=O)(=O)N4CCCCC4)cc32)cc(OC)c1	/	-9	?	1	-73*
O=C(CN1CCN(C(=O)c2ccccc2)CC1)Nc1ccc(Cl)cc1F	/	21	-2	-26	9
N#Cc1c(SCC(=O)Nc2nncs2)sc2c(O)cc(=O)[nH]c12	/	2	?	-22	-82*
Cc1cc(C)n(S(=O)(=O)/C=C/c2ccccc2)n1	-1%	-88*	5	-9	16
Nc1c(-c2ccccc2)c(CN2CCOCC2)nn1-c1cccc([N+](=O)[O-])c1	-5%	1	-2	-2	4
COc1ccccc1N1CCN(C/C(C)=C/c2ccccc2)CC1	-3%	33	-3	-98*	3
O=C(Nc1ccccc1)c1cccc(S(=O)(=O)Nc2ccccn2)c1	4%	-4	12	-3	0
Nc1nc(SCC(=O)c2c(N)n(Cc3ccccc3)c(=O)[nH]c2=O)n[nH]1	2%	-105*	-15	-17	-6
O=C(COc1ccc(Cl)cc1Cl)N/N=C/c1ccc(OC2OC(CO)C(O)C(O)C2O)cc1 (stereo not given)	8%	-151*	-10	-157*	/
Cc1ccc(Sc2nnc(-c3ccccc3)cc2C#N)cc1	-6%	5	3	-3	3
COc1ccc(C)cc1NC(=O)CN1CCN(C/C=C/c2ccccc2)CC1	-4%	-98*	-11	-102*	-21
